DRD3 antagonist: qHTS of D3 Dopamine Receptor Antagonist: qHTS. actives 2.5% (n = 360,000). max response, negative = inhibition, %. D(3) dopamine receptor (Homo sapiens), P35462. AID 652054, 2013. D3R cells, DiscoveRx beta-arrestin luminescence, antagonist mode; hits give low values; in the data active means max response below about -50%; inconclusive means no clear call, values can overlap the other calls
Target sequence (P35462 whole entry, looked up): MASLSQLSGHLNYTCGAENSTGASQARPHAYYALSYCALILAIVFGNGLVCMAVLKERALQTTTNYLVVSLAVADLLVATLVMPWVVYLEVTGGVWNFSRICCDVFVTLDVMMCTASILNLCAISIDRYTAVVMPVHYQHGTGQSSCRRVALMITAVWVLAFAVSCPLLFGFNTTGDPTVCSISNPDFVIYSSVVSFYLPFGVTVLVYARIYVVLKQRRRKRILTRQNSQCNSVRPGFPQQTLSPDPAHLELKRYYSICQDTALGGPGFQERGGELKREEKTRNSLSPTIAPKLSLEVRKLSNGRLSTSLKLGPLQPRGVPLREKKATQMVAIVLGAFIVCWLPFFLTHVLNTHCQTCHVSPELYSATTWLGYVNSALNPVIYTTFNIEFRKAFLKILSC
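Cells plated overnight at 1500 cells/well, then exposed to library compounds with dopamine controls for 90 minutes at 37 degrees C. DiscoveRx reagent added for 30–60 minutes at room temperature; luminescence read, quantitative HTS format.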
a7 integrin act: qHTS for Activators of Integrin-Mediated Alleviation for Muscular Dystrophy. actives 0.064% (n = 350,000). alpha7betagal myoblasts, beta-gal FDG fluorescence, 48 h. Potency, µM (series often up to 38.3 µM), actives largely listed as activators; further: nearly all actives have a fitted effect of over 60% in size
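alpha7betagal+/- myoblasts (passage 13, 250/well) treated 48 h at 37C with compounds at 1:260 dilution of DMSO stock. Lysed, then beta-galactosidase activity read as FDG fluorescence (ex 480/em 540) after 30 min, with pre-read for autofluorescence.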
ATXN2 expr inh: Primary qHTS for Inhibitors of ATXN expression; actives 0.72% (n = 360,000); Potency, µM (titrated, usually from 57 µM), hits mostly inhibitors; HEK-293 ATXN2-luciferase reporter, luminescence, 24 h; further: nearly all actives have a fitted effect of over 55% in size
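qHTS (up to 57 uM final) was run with 24 h compound exposure of reporter cells at 37 °C. Each well was multiplexed: SteadyGlo luminescence measured ATXN2-luciferase expression after a fluorogenic Gly-Phe-AFC viability readout (25 uM final).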
DRD3 agonist: qHTS of D3 Dopamine Receptor Agonist: qHTS; D(3) dopamine receptor (Homo sapiens), P35462; D3R DiscoveRx beta-arrestin cells, luminescence, 90 min; max activation, %; actives 0.58% (n = 410,000); in the data active means max activation above about 30%
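Cells at 1500/well, incubated overnight, then treated with pinned compounds (dopamine as control) for 90 min at 37 degrees C. DiscoveRx reagent added for 30 - 60 minutes at room temperature; luminescence read.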
IL-1B inflam inh: qHTS for Inhibitors of Inflammasome Signaling: IL-1-beta AlphaLISA Primary Screen | THP-1 LPS/ATP IL-1B secretion, AlphaLISA, 16 h; hits give low values | activity change, % at 57.5 µM | actives 4.7% (n = 360,000) | AID 743279, 2014; in the data active means activity change below about -50%; inconclusive means mostly about -30% to -49%
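Secreted IL-1B measured by AlphaLISA bead assay after 16 h compound exposure of THP-1 cells; compounds (final up to 57.5 uM) added 1 h before LPS (250 ng/mL) and ATP (1.25 mM) stimulation; lower signal means less secretion.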
ATXN viability: Viability Counterscreen for Primary qHTS for Inhibitors of ATXN expression | Potency, µM (series often up to 56.7 µM), hits mostly cytotoxic | AID 651635, 2014 | S2 cells (HEK-293 line with an ATXN2-luciferase reporter) viability, CellTiter-Fluor protease fluorescence, 24 h | actives 0.49% (n = 400,000); further: nearly all actives have a fitted effect of over 40% in size
Of the large screens only hits and unclear results are named; the others gave an inactive call. In the library only some 7% were active in any assay of this set; here they are far more common. Unless noted, the call rests on the fitted dose curve; in most records, active means well fitted curve in the direction sought with a large enough effect; inconclusive means small, poorly fitted or top-dose-only effect, or another doubt; inactive means no such curve, though single readings can be large; an effect the other way counts as inactive or inconclusive.

CCCc1[nH]nc2c1C(c1ccc(OC)c(Cn3nnc4ccccc43)c1)C(C#N)=C(N)O2 (stereo not drawn)	none
COc1ccc(N2C(=O)CSC23CCC(C(C)(C)C)CC3)cc1 (stereo not drawn)	none
CC(C)C[C@H]1CNC(=S)N1C[C@H]1CCCN1C[C@H](CC(C)C)N1C[C@H](Cc2ccc(O)cc2)N(CCc2ccccc2)C1=S	ATXN2 expr inh inconclusive, ATXN viability 7.08µM (no result: a7 integrin act)
COc1ccc(CCC(C)N2CCC(CO)(Cc3ccccc3)CC2)cc1 (stereo not drawn)	IL-1B inflam inh -57
CC1CN(C2CCCCC2)C(=S)N(c2ccccc2)C1=O (stereo not drawn)	none
CC(=O)NC(c1cc(Cl)c2cccnc2c1O)C1CC1 (stereo not drawn)	ATXN2 expr inh 8.9µM, ATXN viability 3.2µM (no result: DRD3 antagonist, a7 integrin act, DRD3 agonist, IL-1B inflam inh)
C[C@H](CO)N1C[C@H](C)[C@@H](CN(C)C(=O)Nc2ccc(F)cc2)Oc2ccc(NS(C)(=O)=O)cc2C1=O	none
CC(=O)c1ccc(NC(=S)Nc2ccc3cn[nH]c3c2)cc1	IL-1B inflam inh -72.8
CC(C)(C)c1nc2scc(-c3cccs3)c2c(=O)o1	none
CCC(=O)N1CCN(c2ccc(Cl)cc2NC(=O)c2ccc([N+](=O)[O-])o2)CC1	ATXN2 expr inh inconclusive
Cc1cc(NC(=O)CN(C)CCOc2ccccc2)ccc1Br	IL-1B inflam inh -52
CCn1c(-c2ccc(F)cc2)n[nH]c1=S	DRD3 antagonist -88
CC1CCCN(C(=O)c2cc3c(Cl)nc4ccccc4c3s2)C1 (stereo not drawn)	none (no result: DRD3 antagonist, a7 integrin act, IL-1B inflam inh)
COc1cc(OC)c(NC(=O)c2cc(C)nc3c2c(C)nn3-c2ccc(C)cc2)cc1Cl	none (no result: DRD3 antagonist, a7 integrin act, IL-1B inflam inh)
Cc1ccc(CN2CCN(C(=O)CCC(=O)Nc3nnc(C(C)C)s3)CC2)c(C)c1	IL-1B inflam inh -86
COC(=O)Cc1cc(=O)n2[nH]c(C)nc2n1	none
O=C(Nc1ccc(Br)cc1)/C(=C/c1cccc([N+](=O)[O-])c1)NC(=O)C1CCCCC1	DRD3 antagonist -63
CC(C)Oc1ccc(F)cc1-c1cc(C(=O)NC2CCCCC2)[nH]n1	none (no result: a7 integrin act)
C=Cc1ccc(Cn2c(=O)n(CCCOC)c(=O)c3sccc32)cc1	IL-1B inflam inh -88.0
Cc1cccc(C2c3[nH]c4ccccc4c3CCN2Cc2cccn2-c2ncccn2)c1 (stereo not drawn)	IL-1B inflam inh -87, ATXN viability inconclusive
O=C(Nc1ccc(S(=O)(=O)NCc2cccnc2)cc1)c1ccccc1Cl	DRD3 antagonist -83
Cc1cc(Cl)ccc1OCCCC(=O)NCCN1C(=O)S/C(=C\c2cccnc2)C1=O	IL-1B inflam inh -53.5, ATXN viability inconclusive
CC1(C)CCN2CCC(C)(C)c3c(O)ccc1c32	ATXN2 expr inh 3.2µM, ATXN viability inconclusive
Cc1ccc(Cc2c(-c3ccc(C)cc3)nc3cc(C)ccn23)cc1	ATXN2 expr inh inconclusive, ATXN viability 31.6µM
C[C@H](CO)N1C[C@H](C)[C@@H](CN(C)S(=O)(=O)c2ccccc2)Oc2ccc(NC(=O)CCC(F)(F)F)cc2C1=O	DRD3 agonist 34.8
O=c1[nH]nc(SCCS(=O)(=O)c2ccc(F)cc2)n1-c1ccccc1	IL-1B inflam inh -88, ATXN viability inconclusive
CCNc1nc(Oc2ccc(OCC(=O)OC)nn2)nc(N2CCOCC2)n1	none (no result: DRD3 antagonist, a7 integrin act, IL-1B inflam inh)
CC(C)(C)OC(=O)N1CCC(NC(=O)c2nc[nH]c2C(=O)N2CCN(C(=O)OC(C)(C)C)CC2)CC1	none
CCOc1c(Cl)cc(CNc2ccc(S(N)(=O)=O)cc2)cc1OC	none
Cc1cccc(OCCn2c(=O)n(C)c3ccccc32)c1	none
Cc1ccc(S[C@@H](CCN2CC[C@H](C)CCC2=O)c2ccccc2)cc1	IL-1B inflam inh inconclusive, ATXN viability inconclusive
FC(F)(F)c1cc(CCN2C(=S)NC[C@@H]2CC2CCCCC2)cc(C(F)(F)F)c1	ATXN2 expr inh inconclusive, IL-1B inflam inh inconclusive, ATXN viability 20µM
C=CCNc1nc(Nc2cc(Cl)ccc2OC)nc(OC)n1	none
CCCCN(C)C(=O)C1CCN(Cc2cccc(OCc3ccccc3)c2)CC1	IL-1B inflam inh inconclusive, ATXN viability inconclusive
CC(=O)NC(C)C12CC3CC(CC(C(=O)O)(C3)C1)C2 (stereo not drawn)	none
CCCOc1cccc(C(=O)Nc2cc(-c3nc4ccccc4[nH]3)ccc2C)c1	ATXN2 expr inh inconclusive, ATXN viability 20µM (no result: DRD3 antagonist, a7 integrin act, IL-1B inflam inh)
O=C(CSc1cccc2cccnc12)Nc1ccc(S(=O)(=O)N2CCOCC2)cc1	ATXN2 expr inh 12.6µM, IL-1B inflam inh -100.9, ATXN viability 11.2µM
Cc1ccc(NC(=O)CCn2c(=O)[nH]c3ccsc3c2=O)cc1C	a7 integrin act inconclusive
Cc1ccc(C)c(SCC(=O)Nc2cccc(S(=O)(=O)N3CCOCC3)c2)c1	none
CCCCC[C@H](O)/C=C/C1C(=O)C=C[C@H]1C/C=C\CCCC(=O)OC (stereo partly drawn)	ATXN2 expr inh inconclusive, IL-1B inflam inh -101.9 (no result: ATXN viability)
Cc1ccc(OCC(=O)Nc2ccc(C(=O)OCc3cc(=O)n4nc(C5CC5)sc4n3)cc2)cc1	none (no result: DRD3 antagonist, a7 integrin act, IL-1B inflam inh)
CC(C)C(Cl)=NOC(=O)Nc1ccc(S(N)(=O)=O)cc1	ATXN2 expr inh inconclusive, IL-1B inflam inh -99 (no result: ATXN viability)
CCC(C)(C)n1nnnc1C(c1cccnc1)N1CCC(Cc2ccccc2)CC1 (stereo not drawn)	IL-1B inflam inh -65
NC(Cc1ccc(F)cc1)c1csc(Nc2ccc(C(F)(F)F)cn2)n1 (stereo not drawn)	ATXN2 expr inh inconclusive, IL-1B inflam inh -55 (no result: a7 integrin act, ATXN viability)
CCOC(=O)C1=C(O)c2ccccc2C(=O)/C1=C\c1ccc(C)cc1	ATXN2 expr inh inconclusive (no result: ATXN viability)
CCOC(=O)/C=C(C)\C=C\c1c[nH]c2ccccc12	DRD3 antagonist inconclusive, IL-1B inflam inh -64.0
Cc1ccccc1NC(=O)Cc1nc(COC(=O)COc2ccccc2C(C)C)cs1	none (no result: ATXN2 expr inh)
COc1ccccc1CNC(=O)COC(=O)CNS(=O)(=O)c1ccc(C)cc1	ATXN viability inconclusive
COc1ccc(OC)c(-c2cc(C(=O)Nc3cc(C)on3)no2)c1	DRD3 antagonist inconclusive
COC(=O)C1=C(C)N(Cc2ccc(C)cc2)C(=O)/C1=C\c1ccc(O)c(OC)c1	IL-1B inflam inh -60.4
O=C(Nc1ccc(C(=O)N2CCC(O)(c3ccc(Cl)c(C(F)(F)F)c3)CC2)cc1)c1ccc(Br)o1	ATXN2 expr inh inconclusive, IL-1B inflam inh -61.4
Cc1cc(OCCOCCN(C)C)ccc1Cl	none
Cc1ccc([N+](=O)[O-])cc1NC(=O)CN1CCC(C)CC1	DRD3 antagonist -84
CC(=O)Nc1cc(C(=O)N2CCCC(C)C2)cc2ncn(CCc3ccccn3)c12 (stereo not drawn)	none (no result: DRD3 antagonist, a7 integrin act, ATXN2 expr inh, DRD3 agonist, IL-1B inflam inh)
